Reference: the supplement of paper PMC7411054

Columns and labels:
Assay in all cases: phenotypically active (imaging signature differs from DMSO and reproducible) at any of 0.3-9 uM (binary (1 = active, 0 = inactive)); higher = active
Details in all cases: treatment time: 24 h
A549-ACTB-RAB5A = tested on: A549-ACTB-RAB5A
Procedure, shortened: (§1)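 Cells from fifteen gene-edited reporter lines (A549, HepG2 and WPMY1) were treated for 24 h at 0.3, 1, 3 or 9 µM and imaged live, four wells per condition. Features were normalised per well to solvent control wells. A condition deviated if ≥3 of 4 wells passed the 95th percentile of control Euclidean distances and was reproducible if its median replicate Pearson correlation beat the 95th percentile of non-replicates; phenotypic activity needed both.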

A549-CANX-COX4 = tested on: A549-CANX-COX4
Procedure, shortened: as §1

A549-GM130-SQSTM1 = tested on: A549-GM130-SQSTM1
Procedure, shortened: as §1

A549-TP53BP1-CLTA = tested on: A549-TP53BP1-CLTA
Procedure, shortened: as §1

A549-TUBA1B-RELA = tested on: A549-TUBA1B-RELA
Procedure, shortened: as §1

HepG2-ACTB-RAB5A = tested on: HepG2-ACTB-RAB5A
Procedure, shortened: as §1

HepG2-CANX-COX4 = tested on: HepG2-CANX-COX4
Procedure, shortened: as §1

HepG2-GM130-SQSTM1 = tested on: HepG2-GM130-SQSTM1
Procedure, shortened: as §1

HepG2-TP53BP1-CLTA = tested on: HepG2-TP53BP1-CLTA
Procedure, shortened: as §1

HepG2-TUBA1B-RELA = tested on: HepG2-TUBA1B-RELA
Procedure, shortened: as §1

WPMY1-ACTB-RAB5A = tested on: WPMY1-ACTB-RAB5A
Procedure, shortened: as §1

WPMY1-CANX-COX4 = tested on: WPMY1-CANX-COX4
Procedure, shortened: as §1

WPMY1-GM130-SQSTM1 = tested on: WPMY1-GM130-SQSTM1
Procedure, shortened: as §1

WPMY1-TP53BP1-CLTA = tested on: WPMY1-TP53BP1-CLTA
Procedure, shortened: as §1

WPMY1-TUBA1B-RELA = tested on: WPMY1-TUBA1B-RELA
Procedure, shortened: as §1

Measured: phenotypically active

COc1ccc2c(c1)N(C(C)=O)[C@H]1[C@@H]3CO[C@H](C)[C@@H]4CN5CC[C@]21[C@@H]5C[C@H]34 [Strychnospermine]
inactive: A549-ACTB-RAB5A 0 | A549-CANX-COX4 0 | A549-GM130-SQSTM1 0 | A549-TP53BP1-CLTA 0 | A549-TUBA1B-RELA 0 | HepG2-ACTB-RAB5A 0 | HepG2-CANX-COX4 0 | HepG2-GM130-SQSTM1 0 | HepG2-TP53BP1-CLTA 0 | HepG2-TUBA1B-RELA 0 | WPMY1-ACTB-RAB5A 0 | WPMY1-CANX-COX4 0 | WPMY1-GM130-SQSTM1 0 | WPMY1-TP53BP1-CLTA 0 | WPMY1-TUBA1B-RELA 0

CN(C)CCC[C@@]1(c2ccc(F)cc2)OCc2cc(C#N)ccc21 [escitalopram]
inactive: A549-ACTB-RAB5A 0 | A549-CANX-COX4 0 | A549-GM130-SQSTM1 0 | A549-TP53BP1-CLTA 0 | A549-TUBA1B-RELA 0 | HepG2-ACTB-RAB5A 0 | HepG2-CANX-COX4 0 | HepG2-GM130-SQSTM1 0 | HepG2-TP53BP1-CLTA 0 | HepG2-TUBA1B-RELA 0 | WPMY1-ACTB-RAB5A 0 | WPMY1-CANX-COX4 0 | WPMY1-GM130-SQSTM1 0 | WPMY1-TP53BP1-CLTA 0 | WPMY1-TUBA1B-RELA 0

CC(C)C(=O)c1c(C(C)C)nn2ccccc12 [Ibudilast]
inactive: A549-ACTB-RAB5A 0 | A549-CANX-COX4 0 | A549-GM130-SQSTM1 0 | A549-TP53BP1-CLTA 0 | A549-TUBA1B-RELA 0 | HepG2-ACTB-RAB5A 0 | HepG2-CANX-COX4 0 | HepG2-GM130-SQSTM1 0 | HepG2-TP53BP1-CLTA 0 | HepG2-TUBA1B-RELA 0 | WPMY1-ACTB-RAB5A 0 | WPMY1-CANX-COX4 0 | WPMY1-GM130-SQSTM1 0 | WPMY1-TP53BP1-CLTA 0 | WPMY1-TUBA1B-RELA 0

Cc1c(OCC(F)(F)F)ccnc1CS(=O)c1nc2ccccc2[nH]1 (stereo not given) [lansoprazole]
inactive: A549-ACTB-RAB5A 0 | A549-CANX-COX4 0 | A549-GM130-SQSTM1 0 | A549-TP53BP1-CLTA 0 | A549-TUBA1B-RELA 0 | HepG2-ACTB-RAB5A 0 | HepG2-CANX-COX4 0 | HepG2-GM130-SQSTM1 0 | HepG2-TP53BP1-CLTA 0 | HepG2-TUBA1B-RELA 0 | WPMY1-ACTB-RAB5A 0 | WPMY1-CANX-COX4 0 | WPMY1-GM130-SQSTM1 0 | WPMY1-TP53BP1-CLTA 0 | WPMY1-TUBA1B-RELA 0

C#C[C@]1(O)CC[C@H]2[C@@H]3CCc4cc(OC5CCCC5)ccc4[C@H]3CC[C@@]21C [quinestrol]
inactive: A549-ACTB-RAB5A 0 | A549-CANX-COX4 0 | A549-GM130-SQSTM1 0 | A549-TP53BP1-CLTA 0 | A549-TUBA1B-RELA 0 | HepG2-ACTB-RAB5A 0 | HepG2-CANX-COX4 0 | HepG2-GM130-SQSTM1 0 | HepG2-TP53BP1-CLTA 0 | HepG2-TUBA1B-RELA 0 | WPMY1-ACTB-RAB5A 0 | WPMY1-CANX-COX4 0 | WPMY1-GM130-SQSTM1 0 | WPMY1-TP53BP1-CLTA 0 | WPMY1-TUBA1B-RELA 0

CCN1C(C)(C)CC(Oc2ccc(C(=O)Nc3ccc(NC(=O)Nc4cc(C(C)(C)C)on4)cc3)nc2)CC1(C)C
inactive: A549-ACTB-RAB5A 0 | A549-CANX-COX4 0 | A549-GM130-SQSTM1 0 | A549-TP53BP1-CLTA 0 | A549-TUBA1B-RELA 0 | HepG2-ACTB-RAB5A 0 | HepG2-CANX-COX4 0 | HepG2-GM130-SQSTM1 0 | HepG2-TP53BP1-CLTA 0 | HepG2-TUBA1B-RELA 0 | WPMY1-ACTB-RAB5A 0 | WPMY1-CANX-COX4 0 | WPMY1-GM130-SQSTM1 0 | WPMY1-TP53BP1-CLTA 0 | WPMY1-TUBA1B-RELA 0

NS(=O)(=O)Cc1noc2ccccc12 [zonisamide]
inactive: A549-ACTB-RAB5A 0 | A549-CANX-COX4 0 | A549-GM130-SQSTM1 0 | A549-TP53BP1-CLTA 0 | A549-TUBA1B-RELA 0 | HepG2-ACTB-RAB5A 0 | HepG2-CANX-COX4 0 | HepG2-GM130-SQSTM1 0 | HepG2-TP53BP1-CLTA 0 | HepG2-TUBA1B-RELA 0 | WPMY1-ACTB-RAB5A 0 | WPMY1-CANX-COX4 0 | WPMY1-GM130-SQSTM1 0 | WPMY1-TP53BP1-CLTA 0 | WPMY1-TUBA1B-RELA 0

CCC(=C(CC)c1ccc(O)cc1)c1ccc(O)cc1 (stereo in doubt) [diethylstilbestrol]
inactive: A549-ACTB-RAB5A 0 | A549-CANX-COX4 0 | A549-GM130-SQSTM1 0 | A549-TP53BP1-CLTA 0 | A549-TUBA1B-RELA 0 | HepG2-ACTB-RAB5A 0 | HepG2-CANX-COX4 0 | HepG2-GM130-SQSTM1 0 | HepG2-TP53BP1-CLTA 0 | HepG2-TUBA1B-RELA 0 | WPMY1-ACTB-RAB5A 0 | WPMY1-CANX-COX4 0 | WPMY1-GM130-SQSTM1 0 | WPMY1-TP53BP1-CLTA 0 | WPMY1-TUBA1B-RELA 0

CNC[C@H](O)c1ccc(O)c(O)c1 [epinephrine]
inactive: A549-ACTB-RAB5A 0 | A549-CANX-COX4 0 | A549-GM130-SQSTM1 0 | A549-TP53BP1-CLTA 0 | A549-TUBA1B-RELA 0 | HepG2-ACTB-RAB5A 0 | HepG2-CANX-COX4 0 | HepG2-GM130-SQSTM1 0 | HepG2-TP53BP1-CLTA 0 | HepG2-TUBA1B-RELA 0 | WPMY1-ACTB-RAB5A 0 | WPMY1-CANX-COX4 0 | WPMY1-GM130-SQSTM1 0 | WPMY1-TP53BP1-CLTA 0 | WPMY1-TUBA1B-RELA 0

Cc1occc(=O)c1O [3-hydroxy-2-methyl-4-pyrone]
inactive: A549-ACTB-RAB5A 0 | A549-CANX-COX4 0 | A549-GM130-SQSTM1 0 | A549-TP53BP1-CLTA 0 | A549-TUBA1B-RELA 0 | HepG2-ACTB-RAB5A 0 | HepG2-CANX-COX4 0 | HepG2-GM130-SQSTM1 0 | HepG2-TP53BP1-CLTA 0 | HepG2-TUBA1B-RELA 0 | WPMY1-ACTB-RAB5A 0 | WPMY1-CANX-COX4 0 | WPMY1-GM130-SQSTM1 0 | WPMY1-TP53BP1-CLTA 0 | WPMY1-TUBA1B-RELA 0

CCc1cc2c(=O)c(-c3nc4ccccc4s3)coc2c(CN2CCCCC2)c1O
inactive: A549-ACTB-RAB5A 0 | A549-CANX-COX4 0 | A549-GM130-SQSTM1 0 | A549-TP53BP1-CLTA 0 | A549-TUBA1B-RELA 0 | HepG2-ACTB-RAB5A 0 | HepG2-CANX-COX4 0 | HepG2-GM130-SQSTM1 0 | HepG2-TP53BP1-CLTA 0 | HepG2-TUBA1B-RELA 0 | WPMY1-ACTB-RAB5A 0 | WPMY1-CANX-COX4 0 | WPMY1-GM130-SQSTM1 0 | WPMY1-TP53BP1-CLTA 0 | WPMY1-TUBA1B-RELA 0

CCCCCCCCCCCCCCCC(=O)C(F)(F)F
inactive: A549-ACTB-RAB5A 0 | A549-CANX-COX4 0 | A549-GM130-SQSTM1 0 | A549-TP53BP1-CLTA 0 | A549-TUBA1B-RELA 0 | HepG2-ACTB-RAB5A 0 | HepG2-CANX-COX4 0 | HepG2-GM130-SQSTM1 0 | HepG2-TP53BP1-CLTA 0 | HepG2-TUBA1B-RELA 0 | WPMY1-ACTB-RAB5A 0 | WPMY1-CANX-COX4 0 | WPMY1-GM130-SQSTM1 0 | WPMY1-TP53BP1-CLTA 0 | WPMY1-TUBA1B-RELA 0
